# KKLEB cytotox: cytotoxicity in KKLEB CF airway cells, primary screen, cytotoxicity control for CF NF-kB inhibitor project, cell-based, uHTS, fluorescence assay plates | KKLEB CF airway cells viability, ATPlite luminescence, overnight; hits give low values; cells stimulated with P. aeruginosa culture filtrate | activity change (cytotoxicity), % at 5 µM | actives 0.36% (n = 360,000) | AID 602141, 2011;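 active = corrected activity change at or below -50% at 5 µM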
# Peg3 prom inh: Peg3 promoter-driven luciferase inhibitors, primary screen, cell-based, HeLa, luciferase luminescence; AID 588405, 2011; HeLa PEG-Prom luciferase reporter, overnight; actives 1.7% (n = 360,000); inhibition, % at 20 µM;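 active = inhibition of at least 50% at 20 µM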
# TWEAK-Fn14 inh: inhibitors of TWEAK-Fn14 signaling, primary screen, luciferase reporter cells, uHTS | actives 2% (n = 360,000) | inhibition, % at 10 µM | AID 1159606, 2016 | TWEAK-stimulated Fn14 reporter cells, luciferase luminescence, 8 h; in the data active = inhibition above about 50%
# CF NFkB block: inhibitors of PAF-induced NF-kB signaling, primary screen, cell-based, GFP fluorescence, uHTS. KKLEB NF-kB-GFP reporter, GFP fluorescence overnight. inhibition, % at 5 µM. actives 0.86% (n = 360,000). AID 588850, 2011;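 active = at least 50% inhibition at 5 µM, scaled per plate between neutral and stimulator controls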;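 also: PAF is a Pseudomonas aeruginosa culture filtrate used as stimulus; plate controls were PAF-stimulated DMSO wells for no effect and unstimulated DMSO wells for full effect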
# HIF-2a inh: HIF-2a reporter inhibitors, primary screen, luminescence, 786-0 RCC cells. 786-0 RCC cells HIF-2a reporter, luciferase luminescence, overnight. inhibition, % at 18.8 µM. actives 0.72% (n = 360,000). AID 624352, 2012;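 active = inhibition of the luminescence signal of 40% or more relative to plate controls, in a single-dose primary screen at 18.75 µM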
# TROY NFkB inh: inhibitors of TROY-driven NF-kB signaling, primary screen, Q293 LMP1-TROYcd cells, NF-kB luciferase, uHTS | Q293 LMP1-TROYcd NF-kB luciferase reporter, 4 h | inhibition, % at 10 µM | actives 0.98% (n = 360,000) | AID 1347056, 2019;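 active = compounds whose plate-normalised and pattern-corrected inhibition of the luciferase reporter signal at the single screening dose is 50% or more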
# Mdm2 MdmX conf: retested Mdm2-MdmX interaction blockers, confirmation, cell-based, luminescence, single concentration, set 2; shares compounds with HIF-2a inh; SaOS-2 split-luciferase Mdm2/MdmX complementation; inhibition, % at 8 µM; actives 99% (n = 740);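 active = mean inhibition of the luminescence signal across two replicates at or above 26 percent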
# Target sequence (O15151 whole entry, looked up): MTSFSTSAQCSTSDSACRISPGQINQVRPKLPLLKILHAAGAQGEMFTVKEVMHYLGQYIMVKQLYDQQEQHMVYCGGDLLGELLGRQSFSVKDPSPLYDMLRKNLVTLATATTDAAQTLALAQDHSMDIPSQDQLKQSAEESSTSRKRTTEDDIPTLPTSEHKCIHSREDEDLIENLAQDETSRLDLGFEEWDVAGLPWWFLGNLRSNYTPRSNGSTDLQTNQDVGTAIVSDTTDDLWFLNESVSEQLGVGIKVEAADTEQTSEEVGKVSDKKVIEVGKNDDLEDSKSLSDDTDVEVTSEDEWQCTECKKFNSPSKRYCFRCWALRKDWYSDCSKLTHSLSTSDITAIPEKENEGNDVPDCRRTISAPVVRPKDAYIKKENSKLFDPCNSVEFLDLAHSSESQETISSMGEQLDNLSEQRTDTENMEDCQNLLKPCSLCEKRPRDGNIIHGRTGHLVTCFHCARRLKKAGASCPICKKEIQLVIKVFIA
# Target sequence (Q00987 whole entry, looked up): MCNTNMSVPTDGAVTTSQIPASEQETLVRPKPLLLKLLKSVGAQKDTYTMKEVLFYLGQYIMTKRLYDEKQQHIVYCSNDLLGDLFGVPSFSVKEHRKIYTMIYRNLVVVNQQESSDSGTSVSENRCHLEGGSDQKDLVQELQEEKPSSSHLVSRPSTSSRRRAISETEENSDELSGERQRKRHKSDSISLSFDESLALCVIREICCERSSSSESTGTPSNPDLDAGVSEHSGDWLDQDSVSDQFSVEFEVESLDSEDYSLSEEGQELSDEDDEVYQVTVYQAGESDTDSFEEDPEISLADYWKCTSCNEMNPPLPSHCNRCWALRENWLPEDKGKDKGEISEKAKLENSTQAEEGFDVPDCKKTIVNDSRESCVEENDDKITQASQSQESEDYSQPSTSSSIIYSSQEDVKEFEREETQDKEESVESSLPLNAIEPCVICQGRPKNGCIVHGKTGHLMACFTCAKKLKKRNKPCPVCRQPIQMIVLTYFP
# HIF-2a conf: HIF-2a reporter inhibitor retest, confirmation, luminescence, 786-0 RCC cells. shares compounds with HIF-2a inh. AID 651580, 2012. inhibition, % at 18.8 µM. HIF-2a luciferase reporter luminescence, overnight. actives 56% (n = 1,800);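 active = mean inhibition across four replicates of at least 40 percent at the single tested concentration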
# HIF-1a cs: HIF-1a luciferase reporter signal reduction – MiaPaCa-2 cells, single concentration, counter-screen for HIF-2a inhibitor project, confirmation; shares compounds with HIF-2a inh; AID 651589, 2012; actives 72% (n = 1,800); MiaPaCa-2 HIF-1a luciferase reporter, desferoxamine, overnight; inhibition, % at 18.8 µM;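 active = mean inhibition of the reporter signal across four replicates at the single tested dose of 50% or more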
# An asterisk follows results filed as active; x = no result given. Only some compounds are listed: those with a hit (about 3.9% of all), similar ones and a draw of the others.
SMILES,KKLEB cytotox,Peg3 prom inh,TWEAK-Fn14 inh,CF NFkB block,HIF-2a inh,TROY NFkB inh,HIF-2a conf,HIF-1a cs,others
CCOc1ccc(C(=O)CSCCC(=O)O)cc1,0,5,49,9,78*,22,82*,61*,
Cc1c(/C(O)=C2\C(=O)C(=O)N(CCN(C)C)C2c2cccnc2)cnn1-c1ccccc1 (stereo unspecified),3,1,14,6,-12,29,x,x,
CN[C@H](C)C(=O)NC[C@H]1O[C@@H](n2ccc(N)nc2=O)[C@H](O)[C@@H]1O,-2,-2,15,3,-1,2,x,x,
COc1ccc(C(=O)Nc2cccc3c2CCCC3)cc1,-3,-43,9,-4,-146,-9,x,x,
Nc1ccc(-c2ncc(-c3ccccc3)o2)cc1,0,-75,68*,-38,78*,34,92*,62*,
CCOC(=O)c1c(NC(=O)/C=C/C(=O)O)sc(C)c1-c1ccc(C(C)(C)C)cc1,-86*,29,98*,66*,-21,90*,x,x,Mdm2 MdmX conf=103*
FC(F)(F)c1cnc(NNC(=S)Nc2ccc(Cl)cc2)c(Cl)c1,-23,37,61*,44,48*,59*,52*,38,
Cc1cc(C(=O)CCl)c(C)n1CCc1ccc(Cl)cc1,-30,98*,5,30,48*,13,49*,105*,
C=CCNC(=O)/C(C#N)=C\c1cc(Cl)c(O)c(OCC)c1,1,-1,1,-28,8,-4,x,x,
COc1cccc(C(=O)NCC(=O)N/N=C/c2ccc(OC(=O)c3cccs3)c(OC)c2)c1,-5,-22,-4,-13,-14,-32,x,x,
CCc1ccc(-c2nc(CSCC(=O)NCCCN3CCCC3=O)c(C)o2)cc1,-11,14,84*,0,45*,21,-5,16,
Cn1c(CNc2ccc(O)cc2)nc2ccccc21,-4,-36,17,0,-81,-23,x,x,
CCC(=O)Nc1cccc(C(=O)c2ccc(C)c(C)c2)c1,-7,-20,2,-3,45*,-10,65*,15,
CCOC(=O)c1c(NC(=O)c2c(-c3ccccc3)noc2C)sc(C)c1-c1ccccc1,0,5,-17,-3,-13,-26,x,x,Mdm2 MdmX conf=102*
CC(=O)/C(C(=N)N1CCN(C(c2ccccc2)c2ccccc2)CC1)=C(\C)O,3,7,4,2,21,-15,x,x,
COc1ccc(N=Nc2cc(C)c(O)c(CN3CCCCC3)c2)cc1,-1,-12,-17,-1,-2,-23,x,x,
Cc1cc(-c2ccc(C)c(S(=O)(=O)NCc3cccc(Br)c3)c2)on1,1,31,-12,-4,11,8,x,x,
CC(=O)SC(C[N+](=O)[O-])c1cn(C(C)=O)c2ccccc12 (stereo unspecified),5,106*,14,-17,46*,-11,96*,86*,
COC(=O)c1cccc(-c2noc(-c3ccccc3F)n2)c1,-3,-291,-35,-13,52*,-15,65*,-107,
C=CCn1c(SCC(=O)N2CCCC2)nc2cc(C(=O)NCC3CCCO3)ccc2c1=O (stereo unspecified),6,10,9,-8,12,1,x,x,
COc1ccc(/C=C(\NC(=O)c2ccc(C)cc2)C(=O)Nc2ccc(C(=O)O)cc2)cc1,4,-45,-2,-3,-41,4,x,x,
CCN1CCN(c2cc(C)c3cc(NC(=O)c4cc(OC)cc(OC)c4)ccc3n2)CC1,-29,-15,-69,-2,-182,4,x,x,
CC(=O)Nc1sc2c(c1-c1nc3ccccc3s1)CCN(C(C)C)C2,-31,99*,-57,-1,40*,-1,x,x,Mdm2 MdmX conf=101*
Cc1cc(C(=O)Nc2ccc(CC(=O)O)cc2)c(C)o1,5,-17,49,-18,49*,10,60*,44,
COc1cccc(NC(=O)CN(C)C(=O)c2cc(-c3ccco3)nc3ccccc23)c1,-3,12,13,12,3,-5,x,x,
SMILES,KKLEB cytotox,Peg3 prom inh,TWEAK-Fn14 inh,CF NFkB block,HIF-2a inh,TROY NFkB inh,HIF-2a conf,HIF-1a cs,others
COc1cccc(CNc2nccs2)c1O,-1,-30,-10,8,-47,-24,x,x,
CNC[C@H](Cc1ccccc1)NC[C@@H](Cc1cccc2ccccc12)NCCc1ccc(C)cc1,-50*,97*,-44,43,22,-1,x,x,Mdm2 MdmX conf=101*
Cc1ccc(N(CC(=O)NC2CCCCC2)S(=O)(=O)c2c(C)nn(C)c2C)cc1,4,7,8,-5,14,14,x,x,
CCN1CSC(=S)N(Cc2ccc(OC)cc2)C1,5,16,5,-8,67*,-20,-1,42,
CC(=O)c1ccc(OCc2cc(C(=O)N(C)CCN3CCOCC3)no2)cc1,-3,-28,-7,-8,-37,-20,x,x,
CCOC(=O)C1CCCN(C(=O)COc2ccc(C(C)(C)C)cc2)CC1 (stereo unspecified),5,-18,-7,-9,47*,-5,58*,-27,
O=C(O)c1ccccc1NC(c1ccccc1)c1ccc2cccnc2c1O (stereo unspecified),-8,41,-19,0,16,-2,x,x,
O=C(N/N=C/c1ccccc1)C(=O)N/N=C/c1ccccc1,3,4,1,5,2,10,x,x,
C=CCn1cc(-c2ccc(Cl)cc2)cc(C#N)c1=O,-16,10,-19,-3,6,-5,x,x,
CCC(=O)c1ccc(N2CCN(C(=O)c3ccc(F)cc3)CC2)c(F)c1,0,3,-4,2,13,17,x,x,
COc1ccc(S(=O)(=O)N2CCCC2CNC(=O)C(=O)Nc2ccc(C)cc2)cc1 (stereo unspecified),6,-1,0,1,-4,-18,x,x,
O=[N+]([O-])/C=C/c1cn(Cc2ccc(Cl)cc2)c2ccccc12,5,81*,37,25,51*,29,29,85*,

# Bioassay records from PubChem BioAssay.
